Results with a measured potency or affinity are listed apart. Calls of active or inactive are those of the source.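 The calls were made as follows: active = every repeat run showing a signal drop whose fitted half-maximal concentration is at most twice the top tested concentration; inconclusive = repeat runs disagree, or flat partial drop, or poor fit; inactive = the rest.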
experiment: general mammalian cell viability loss – activator set, cherry-pick, cytotoxicity control for miR-122 modulator project, dose response (AID 720690); conditions: HEK293T viability, CellTiter-Glo luminescence, 48 h; series mostly up to 26 µM

| Structure (SMILES) | outcome |
| --- | --- |
| C[C@@H]1CN([C@@H](C)CO)S(=O)(=O)c2ccc(C3=CCCC3)cc2O[C@@H]1CN(C)C(=O)c1ccc(F)cc1 | inactive |
| CN1C(=O)c2cc(NS(=O)(=O)c3cccc(F)c3)ccc2OC[C@H]2O[C@@H](CC(=O)NCCN3CCCCC3)CC[C@H]21 | inactive |
| CCN(C[C@H]1[C@@H](c2ccccc2)[C@@H](CO)N1C(=O)COC)S(C)(=O)=O | inactive |
| O=C(c1ccccc1)N1C[C@H]2[C@@H](c3ccccc31)[C@@H](CO)N2C(=O)CN1CCOCC1 | inactive |
| CCN(C[C@@H]1N[C@@H](CO)[C@@H]1c1ccc(C2=CCCC2)cc1)C(=O)c1cccnc1 | inactive |
| COCC(=O)N(C)C[C@H]1[C@H](c2ccccc2)[C@@H](CO)N1C(=O)NC(C)C | inactive |
| C/C=C/c1ccc([C@@H]2[C@@H](CN(C)C(=O)CC)N(C(=O)NC(C)C)[C@H]2CO)cc1 | inactive |
| CCNC(=O)C[C@@H]1CC[C@@H]2[C@@H](COc3ccc(NC(=O)c4ccccc4)cc3C(=O)N2C)O1 | inactive |
| CCOc1ccc(CCNC(=O)C2CCN(S(=O)(=O)N3CCC(C)CC3)CC2)cc1OCC | inactive |
| CN1C(=O)c2cc(NC(=O)c3cccs3)ccc2OC[C@H]2O[C@@H](CC(=O)NCCN3CCCCC3)CC[C@H]21 | inactive |
| CN(C)CCCNC(=O)C[C@H]1CC[C@H]2[C@H](COc3ccc(NC(=O)NC4CCCC4)cc3C(=O)N2C)O1 | inactive |
| C[C@H](CO)N1C[C@H](C)[C@@H](CN(C)CC2CCCCC2)OCCCC[C@H](C)Oc2ccc(NC(=O)Nc3cccc4ccccc34)cc2C1=O | inactive |

Source: PubChem BioAssay AID720690 (Broad Institute, 2013)
